From PubChem BioAssay AID1159580 (chemical genetic matrix, 2015) come the findings set out here.

The assay is described as follows: chemical genetic growth profiling, strain panel (AID 1159580).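 Further: tested at 20 µM; growth read once vehicle control cultures reached saturation at 30 °C; 1 = growth at the plate median or of vehicle wells; lower values mean less growth of the strain.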 Conditions: growth OD.
Setting [1] is: S. cerevisiae deletion strains, locus YAL040C, strain CLN3, hits give low values.
Where [2] appears, read: S. cerevisiae deletion strains, locus YCL061C, strain MRC1 (second series), hits give low values.
Setting [3] is: S. cerevisiae deletion strains, locus YDR363W, strain ESC2, hits give low values.
Where [4] appears, read: S. cerevisiae deletion strains, locus YER002W, strain NOP16, hits give low values.
Where [5] appears, read: S. cerevisiae deletion strains, locus YGR229C, strain SMI1, hits give low values.
Setting [6] is: S. cerevisiae deletion strains, locus YNL175C, strain NOP13, hits give low values.
Where [7] appears, read: S. cerevisiae deletion strains, locus YNL197C, strain WHI3, hits give low values.
The mark [8] stands for this setting: S. cerevisiae deletion strains, locus YNL224C, strain SQS1, hits give low values.
The mark [9] stands for this setting: S. cerevisiae deletion strains, locus YNL322C, strain KRE1, hits give low values.
[10] abbreviates: S. cerevisiae deletion strains, locus YOR083W, strain WHI5 (second series), hits give low values.
[11] abbreviates: S. cerevisiae deletion strains, locus YPL055C, strain LGE1, hits give low values.
The mark [12] stands for this setting: S. cerevisiae deletion strains, locus YPL241C, strain CIN2, hits give low values.
Where [13] appears, read: S. cerevisiae deletion strains, locus YAL013W, strain DEP1, hits give low values.
The mark [14] stands for this setting: S. cerevisiae deletion strains, locus YBR229C, strain ROT2, hits give low values.
The mark [15] stands for this setting: S. cerevisiae deletion strains, locus YDL101C, strain DUN1, hits give low values.
Where [16] appears, read: S. cerevisiae deletion strains, locus YDR150W, strain NUM1, hits give low values.
The mark [17] stands for this setting: S. cerevisiae deletion strains, locus YEL061C, strain CIN8, hits give low values.
The mark [18] stands for this setting: S. cerevisiae deletion strains, locus YGR078C, strain PAC10, hits give low values.
Where [19] appears, read: S. cerevisiae deletion strains, locus YHR030C, strain SLT2, hits give low values.
The mark [20] stands for this setting: S. cerevisiae deletion strains, locus YHR087W, strain rtc3, hits give low values.
Where [21] appears, read: S. cerevisiae deletion strains, locus YJR043C, strain POL32, hits give low values.
The mark [22] stands for this setting: S. cerevisiae deletion strains, locus YJR075W, strain HOC1, hits give low values.
Setting [23] is: S. cerevisiae deletion strains, locus YLR039C, strain RIC1, hits give low values.
The mark [24] stands for this setting: S. cerevisiae deletion strains, locus YLR058C, strain SHM2 (second series), hits give low values.
Setting [25] is: S. cerevisiae deletion strains, locus YLR085C, strain ARP6, hits give low values.
The mark [26] stands for this setting: S. cerevisiae deletion strains, locus YLR262C, strain YPT6, hits give low values.
[27] abbreviates: S. cerevisiae deletion strains, locus YML094W, strain GIM5, hits give low values.
[28] abbreviates: S. cerevisiae deletion strains, locus YMR219W, strain ESC1, hits give low values.
Setting [29] is: S. cerevisiae deletion strains, locus YMR263W, strain SAP30, hits give low values.
The mark [30] stands for this setting: S. cerevisiae deletion strains, locus YMR307W, strain GAS1, hits give low values.
Where [31] appears, read: S. cerevisiae deletion strains, locus YNL153C, strain GIM3, hits give low values.
Where [32] appears, read: S. cerevisiae deletion strains, locus YNL298W, strain CLA4 (second series), hits give low values.
Setting [33] is: S. cerevisiae deletion strains, locus YNR030W, strain Alg12, hits give low values.
Setting [34] is: S. cerevisiae deletion strains, locus YPR135W, strain CTF4, hits give low values.
The mark [35] stands for this setting: S. cerevisiae strains, strain wild type, hits give low values.

The campaign covered roughly 5,500 compounds. About 2,000 (36%) were called active. Not shown: some 18% with an inconclusive outcome. Some of the results follow. A number with no mark means an inactive call. No stated cut-off is given here; in the data, active means normalized growth mostly below about 0.91 (no sharp cut-off); inconclusive means no clear call, values can overlap the other calls; inactive means mostly above about 0.92.

For `COc1ccccc1N1CCN(CCN(C(=O)c2ccc(I)cc2)c2ccccn2)CC1`, the normalized growth runs as follows: under setting [1], 0.976; under setting [2], 0.988; under setting [3], 0.943; under setting [4], 1.01; under setting [5], 0.984; under setting [6], 0.983. Also, the normalized growth under setting [7] is 0.996; the normalized growth under setting [8] is 0.987; the normalized growth under setting [9] is 0.977; the normalized growth under setting [10] was 0.997; the normalized growth under setting [11] is 0.964; the normalized growth under setting [12] was 0.995.

On to `COc1ccccc1N1CCN(C(=O)c2cccs2)CC1`, for which the normalized growth under setting [13] was 0.998; the normalized growth under setting [14] was 1.01; the normalized growth under setting [15] was 0.991; the normalized growth (S. cerevisiae deletion strains, locus YDL134C, strain PPH21, hits give low values) is 0.959; the normalized growth under setting [16] was 1.04; the normalized growth under setting [17] was 1.01. The normalized growth runs as follows: under setting [18], 1; under setting [5], 0.993; under setting [19], 0.963; under setting [20], 0.985; under setting [21], 1.01; under setting [22], 1.03. Also, the normalized growth reads like this: (S. cerevisiae deletion strains, locus YKL190W, strain CNB1, hits give low values) 0.99; under setting [23], 1.01; under setting [24], 0.984; under setting [25], 0.889; under setting [26], 1.13; under setting [27], 0.972. The normalized growth is, setting by setting: under setting [28], 0.988; under setting [29], 1.02; under setting [30], 0.849; under setting [31], 1.04; under setting [32], 0.981; under setting [9], 0.993. The normalized growth runs as follows: under setting [33], 0.957; under setting [11], 0.99; under setting [12], 0.957; under setting [34], 1.1; under setting [35], 0.993.

With `COc1ccccc1N1CCN(C(=O)Nc2cc(Cl)cc(Cl)c2)CC1`, the normalized growth runs as follows: under setting [13], 0.934; under setting [14], 0.988; (S. cerevisiae deletion strains, locus YCL061C, strain MRC1, hits give low values) 0.927; under setting [15], 0.967; under setting [16], 0.854; under setting [17], 0.914. In addition, the normalized growth runs as follows: under setting [18], 0.965; under setting [19], 0.434 (active); under setting [20], 0.97; under setting [21], 0.971; under setting [22], 0.986; under setting [23], 1.09. In addition, the normalized growth was 1 under setting [24]; 0.511 (active) under setting [25]; 1.05 under setting [26]; 0.823 (active) under setting [27]; 1 under setting [28]; 0.937 under setting [29]. For the same compound, the normalized growth under setting [31] was 0.975; the normalized growth under setting [32] was 0.715 (active); the normalized growth under setting [9] is 0.984; the normalized growth under setting [33] was 0.877 (active); the normalized growth (S. cerevisiae deletion strains, locus YOL006C, strain TOP1, hits give low values) was 0.857; the normalized growth under setting [11] is 0.761 (active). The normalized growth by setting is: under setting [12], 0.716 (active); under setting [34], 0.667; under setting [35], 0.922.

As for `COc1ccccc1N1CCN(CCCCN2C(=O)c3ccccc3C2=O)CC1`, the normalized growth under setting [13] was 1; the normalized growth under setting [1] is 0.99; the normalized growth under setting [2] is 0.995; the normalized growth under setting [3] is 0.963; the normalized growth under setting [4] is 1.01; the normalized growth under setting [18] was 0.985. The normalized growth under setting [5] is 1.02; the normalized growth under setting [22] was 0.993; the normalized growth under setting [29] is 1; the normalized growth under setting [31] is 0.99; the normalized growth under setting [6] is 0.979; the normalized growth under setting [7] was 0.981. Moreover, the normalized growth is 1 under setting [8], 0.985 under setting [10], 0.971 under setting [11] and 1 under setting [12].

`COc1ccccc1N1CCN(CCN(C(=O)C2CCCCC2)c2ccccn2)CC1`: the normalized growth was 0.99 under setting [1]; 1.01 under setting [2]; 1.01 under setting [3]; 1.01 under setting [4]; 1.01 under setting [22]; 0.997 under setting [29]. Besides, the normalized growth is, setting by setting: under setting [30], 0.993; (S. cerevisiae deletion strains, locus YNL128W, strain TEP1, hits give low values) 1.01; under setting [31], 1.01; under setting [6], 0.999; under setting [7], 1; under setting [8], 1. The normalized growth reads like this: under setting [10], 1.05; under setting [12], 1.01.
